T1: FBXL12, Q9NXK8
T1 chain: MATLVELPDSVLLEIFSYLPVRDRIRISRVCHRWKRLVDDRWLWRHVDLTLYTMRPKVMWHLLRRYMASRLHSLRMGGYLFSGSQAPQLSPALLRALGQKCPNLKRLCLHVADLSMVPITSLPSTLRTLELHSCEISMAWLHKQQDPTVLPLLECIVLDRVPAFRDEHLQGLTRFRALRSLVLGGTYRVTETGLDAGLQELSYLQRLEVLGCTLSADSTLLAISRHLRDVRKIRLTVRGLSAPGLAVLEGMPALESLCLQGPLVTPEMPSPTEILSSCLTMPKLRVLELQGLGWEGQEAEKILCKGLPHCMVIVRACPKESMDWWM

B1: FBXL12_hotspot_59_81 (protein)
chain: MRRIIIRGEPEQRLRQFEALAKALIELIKEHKGTPEAERLEEMLVGLFEEALKYAKEEKDVELLEALIKLAKEALPYVSPEYQKRLEKIIEEAEKAIKEF
B2: FBXL12_hotspot_52_64 (protein)
chain: MRTVTIRVRIESPDMAMARRTTETAAAIARGLAAAGVRVVLEVEAAHLEALRFATRELARVAAELGAELRVRVHPSLDPEEVERVYREALAEAEAEAAAA
B3: FBXL12_hotspot_59_80 (protein)
chain: MRVIRISGEPEQRIRQFELYSDALIELIKEHKGTPEAERLEEMLVGLFKYMLEVAKKEKNVELLETLVKQARKALPHVSPEYAKELEKIIKEAEKAIAEL
B4: FBXL12_hotspot_59_79 (protein)
chain: MRRIIVRGEPEQVIKQTRALADALIALIDEHRGTPEQARLEDMLVGLFEETIKYAKEIGDVELLETIVELADRALPHVSPEYQKRIEELRKEALEAIKKL
B5: FBXL12_hotspot_59_75 (protein)
chain: MLEIRVSAHPDESLEAIKRTVEYAIEMIKELIKRGRIEDAKAAIRSVTRSVTEIVIRKGNEELAEHFLELLEELKEIANEEVKKVIEEAMEEFRERVAAA
B6: FBXL12_hotspot_59_85 (protein)
chain: MRVVIVRGPVEEAARRITELLEAIAELLREIPQDERAERLVEIALSLLEEAVRLVEEGLDEELARRVIEAAERAAEEATPEQAERLNEAIERLREAIERR
B7: FBXL12_hotspot_35_62 (protein)
chain: MRRVVVRFTSPTPEGARYMAVTALLASRELGAEVEIEVAPDASLEIRRIAAALYALVTGVPVSEALARFGLPESEAPAVEAEAERLRAEVDEELARLRAR
B8: FBXL12_hotspot_59_71 (protein)
chain: MRRVVVRGDPEAALRQARALLEALLELLVRHEGTPQEPRLLELLESTYRELLRTARELGDEAAIAAARAAIEAAEKRLSPELAARLRAAVAAAEAAVEAE
B9: FBXL12_hotspot_109_3 (protein)
chain: KSVIVVLASGSPEHAETTFQTGVEIVKGLAEAGVKVGLLILTTKENEAIAEKALEEVKDYVAVSELVVFPTKEEFEAQLDKVKEEKIKRLEEKLEKLEEE
B10: FBXL12_hotspot_35_59 (protein)
chain: MRTVRVVFRGTSPEGARYMALAAALAAKELGARVEIEIDPNESREVRIIAGALMVLAEGRSLEEVVEELGLTEEEVEEMKRIAEELRKETERLAAELRAR
B11: FBXL12_hotspot_59_74 (protein)
chain: MLEIRVSAHPDESTEQIKNTIRYAVEMIKELIERGLIEDAIAAIRSLGRSVTEIVIRRKNEEVYNFFLELLEELKEIANPEVKKVIDEVIKEFKERVKKA
B12: FBXL12_hotspot_54_67 (protein)
chain: KTVTLVLRATTVEALRTTLATGVAIAKGLLAAGIRVRVVIRADSEDVLEATRIATRAAAELEALGAEDITVEIKVETEEEREEVEREAARVRAEAEAERA
B13: FBXL12_hotspot_35_58 (protein)
chain: MRVVVVRFEGSSEEGALYMATAALLAQRVLGARVVVEIHPDESREVRIIAAALRHLAEGLSWEEIREELGLTEEEMERARELAERLRAEVERLAAELRAR
B14: FBXL12_hotspot_52_63 (protein)
chain: MRTVTIVVSVESPDMEMARRTTETAAAIAEGLAAAGVRVVLVVRAAHADALAFATRRLAEVAARLGAELRVETHPSLDPAEVAAIAAAARAAAAAAAAAA
B15: FBXL12_hotspot_52_65 (protein)
chain: MRTVELVLVLQGDDVEAARRLLDRGVAIAEGLKAAGVRVRVVIEYSGSLESVPAVVEAMRRFKALGAEVRVVVSDDPALAEARAALRAAAEELGAEFVVR
B16: FBXL12_hotspot_54_70 (protein)
chain: KVVTIRVRAETIEAARRTVETAVEIARGLREAGIEVEVELELEAEDVEAAARLAAEARHAFERIGARRIEVRLRLARPEDAPVFERLFAEELERLRREEE
B17: FBXL12_hotspot_59_84 (protein)
chain: MRKVVIRGPPEQALANALALLRAAVELLKEHAGSELAPRILEFFLSTLKEAVRAAIALGDEEALEEIERLVEEAQEAVDEEDARRLREALERAREEAEAA
B18: FBXL12_hotspot_59_82 (protein)
chain: MVTVRVRGPLEQALAQALALLRAATALLAELADSPKRPKLLEIYKAVLREAVRLATEAGDEEALAEIERLLAEARAAVSPEDAAELEEAYAEARREAAAA
B19: FBXL12_hotspot_59_73 (protein)
chain: MVEVVIRGPLEQAIEQALALLKAAAELIVKHEGTEKQERLVSIFISTLRELYRLAAEAGDEEAIEEADKIVKELMEKVDPETAAKLKAEREAIKKELAAA
B20: FBXL12_hotspot_59_78 (protein)
chain: MRRIIISGEPEQRIKNLKELSDALIELIDKHKGTPEAERLEEMLVGLFEEALEQAKKEKDLELLETLKKEIEKAKPHVSPEYAEKLEELLKEVEKEIAEL
B21: FBXL12_hotspot_54_69 (protein)
chain: KTVLIVVEAETLPALERSLATALEIARGLRAAGVRVEVRIRVRHPDVAAAAEAATRAAAEFRELGAERIEVEIETATEEDRERAEAARRETEARLAAEKA
B22: FBXL12_hotspot_59_83 (protein)
chain: MIEVRVRGPVEEALRRALELLRAARELLKKHKDSPLYPRILEIFESALREAVRLAVEAGDEEALREAEEIVEEAEKVVSPEDAERLREALERAKREAEEE
B23: FBXL12_hotspot_54_66 (protein)
chain: KTVTLVVRAETVEALRTTLATALAIAEGLLAAGITVRVEIRARSEDVLEATRLATRAAERLEALGAEDIRVEVEVETEEERREVERVAEEERRRERERRA
B24: FBXL12_hotspot_35_57 (protein)
chain: MRTVVVQNAGSSLEGVRYAALAALVAVRVLGARLEVQISPDASREQRLILAAAEALASGRPLEEVVAERGLSEEELEEVRRIAEELRAEAERAVAELRAR
B25: FBXL12_hotspot_109_4 (protein)
chain: MTRILVGAATTPEAARHTFSTIVEIAKGLKDEEVIAVLVVLDDPEMRAIAERAAEELRALGAEVRLEVAPTLEALEAARARLLAEAEAEADARDAAAAAA
B26: FBXL12_hotspot_67_86 (protein)
chain: MLRLLVIRIRAETVEEARRSLALAEAYVRAARARGWRVLVVAWAATPEVAALFRERLAELEREYGARTVLIEDRENGEEELARTTARLKAELLAEMDEEE
B27: FBXL12_hotspot_59_72 (protein)
chain: MRRVVVRGPPEQALAQALALLEALLALLVEHEGTPDEPRLLELLESTYRELLRTARALGDAAAIERARAAIEAAKARLSPATAARLAEAVARAEAEVEAE
B28: FBXL12_hotspot_35_61 (protein)
chain: MRVVRVVFEGTSVEGARYMALAALLAKEALGAKVEIELSPSESREVRVIAAALRMLAEGKSIEEVKEELGLSEEEVEEMKRLAEELRAETAELLAELKAR
B29: FBXL12_hotspot_54_68 (protein)
chain: KTVLLVVRATTVEALRRTLETAVAIAEGLLAAGHRVRVEIRVDSEDVLEATRLATRAAERLEALGAEDIRVEVRVETEEEKEEVERVAEETRREERERRA
B30: FBXL12_hotspot_59_76 (protein)
chain: MRRIILRGPPEQRRANLVAYSDALIKLIKEHKGTPEAERLEEMLVGLFEEALRQAEAERDRALLETLAEQVKKAIPFVSPEYAKRLEEILERIERALAEL
B31: FBXL12_hotspot_59_77 (protein)
chain: MRRIIISGPSEQRIRNLREFSDALIELIDKHKGTPEAERLEEMLVGLFEESLKIAKEEKDVELLKELKKLVEEAIPHVSPEYAERLKKILEEIEKELAEL
B32: FBXL12_hotspot_35_60 (protein)
chain: MRTVRVVFEGTSPEGARYMALAAALAARELGARVEVRLDPSESREVKVIAAALRVLAEGRPLEEVVEELGLTEEEIEEMEKILEELREEVERLSAELRAR

Target: T1, FBXL12, Q9NXK8
Assay: median log2 fold change of GCK-ALFA target abundance (FLAG IP / Myc IP barcode read proportion) (log2 ratio); each designed protein is fused to an ALFA-tag nanobody in HEK293 cells to bring the named protein to FLAG-tagged glucokinase (GCK); Myc marks an untargeted standard; higher = target protein stabilised (more abundant)
Details: target protein: 3xFLAG-MCP-GCK-ALFA reporter; HEK293 landing pad (RPLP)
Outline: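 HEK293 landing-pad cells received a recombined binder library fused to the ALFA nanobody and were induced with 2 μg mL^−1 doxycycline, then transfected with a plasmid encoding a FLAG-tagged target and a Myc-tagged standard. Lysates were collected after 48 h for anti-FLAG and anti-Myc immunoprecipitation, and the circular RNA barcodes were reverse transcribed, amplified and sequenced. Target abundance for each binder is the median log2 ratio of FLAG to Myc barcode read proportions. Barcodes had to reach a proportion of at least 10^−7 in both replicates, each binder needed at least 3 barcodes per replicate, a pseudocount of 10^−6 was applied, and the two replicates were pooled.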

Binder	median log2 fold change
B1	-0.417
B2	-0.455
B3	-0.4
B4	-0.207
B5	-0.31
B6	-0.444
B7	0.1
B8	-0.323
B9	0.364
B10	-0.274
B11	0.185
B12	-0.0916
B13	-0.372
B14	-0.889
B15	-0.218
B16	-0.0489

Binder	median log2 fold change
B17	-0.544
B18	-0.218
B19	-0.363
B20	0.0323
B21	-0.0113
B22	-0.0926
B23	-0.267
B24	-0.0958
B25	-0.542
B26	-0.304
B27	-0.077
B28	-0.36
B29	-0.347
B30	-0.366
B31	0.0852
B32	-0.434

Source: the supplement of paper PMC12632987
